Data taken from PubChem BioAssay.
Active and inactive are the calls of the source.

Legend:
[1] = biological target: Albumin (Bos taurus) (UniProt P02769); assay: compounds binding labelled BSA control protein – biochemical, small-molecule microarray, Alexa647 label, 635/667 nm fluorescence, artefact control for SMM control protein annotation, profiling panel (AID 1118); conditions: BSA-A647 binding, fluorescence 635 nm, higher = more signal;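 also: score merges 667 nm emission intensity and signal-to-noise per printed compound spot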
Sequence of Albumin (Bos taurus) (P02769 whole entry, looked up): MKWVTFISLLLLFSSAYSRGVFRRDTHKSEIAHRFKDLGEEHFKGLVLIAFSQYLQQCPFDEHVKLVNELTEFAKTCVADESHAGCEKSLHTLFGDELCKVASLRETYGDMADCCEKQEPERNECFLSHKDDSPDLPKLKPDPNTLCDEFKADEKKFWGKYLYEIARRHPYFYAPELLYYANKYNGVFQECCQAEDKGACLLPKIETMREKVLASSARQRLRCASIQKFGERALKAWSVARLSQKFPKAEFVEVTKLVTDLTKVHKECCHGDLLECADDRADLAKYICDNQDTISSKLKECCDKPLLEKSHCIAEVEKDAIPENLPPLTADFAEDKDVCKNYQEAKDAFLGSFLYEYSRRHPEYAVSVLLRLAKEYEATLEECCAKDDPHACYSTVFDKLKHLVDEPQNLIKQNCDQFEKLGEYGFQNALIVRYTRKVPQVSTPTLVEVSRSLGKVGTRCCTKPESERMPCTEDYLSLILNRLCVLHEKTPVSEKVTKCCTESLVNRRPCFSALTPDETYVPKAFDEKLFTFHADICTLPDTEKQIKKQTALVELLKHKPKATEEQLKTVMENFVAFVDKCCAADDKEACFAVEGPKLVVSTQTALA

[2] = probe aXIP binding to arrayed compounds – biochemical, NeuroSMM set, 635/667 nm fluorescence, primary screen (AID 1119); conditions: small-molecule microarray, higher = more signal, called active from +8 up or from −8 down;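 also: probe is the protein aXip251-270 applied at 1 µg/mL to compound-printed slides; binding of probe to printed compounds measured as 667 nm fluorescence plus signal to noise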
[3] = probe aNOTCH3 binding on compound microarray – biochemical, small-molecule microarray, 635/667 nm fluorescence, primary screen (AID 1120); conditions: higher = more signal;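 also: probe is a biotin-tagged antibody raised against NOTCH3 rather than NOTCH3 protein; score merges spot fluorescence near 667 nm with spot signal to noise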
[4] = probe aNOTCH2 binding on compound microarray – biochemical, small-molecule microarray, 635/667 nm fluorescence, primary screen (AID 1121); conditions: higher = more signal;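 also: score merges feature fluorescence read at 667 nm with its signal to noise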
[5] = biological target: Carbonic anhydrase 2 (Homo sapiens) (UniProt P00918); assay: compounds binding carbonic anhydrase 2 – biochemical, small-molecule microarray, Alexa647-labelled CAII, profiling panel (AID 1122); conditions: CAII-A647 binding fluorescence, higher = more signal
[6] = COS7 lysate on small-molecule microarray, probe aHis, 635 nm (AID 1123); conditions: COS7 cell lysate, fluorescence, higher = more signal;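 also: z-score combines 667nm fluorescence intensity with signal-to-noise per printed compound spot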
[7] = probe aLAP1 signal on lysate-treated microarray – cell lysate, small-molecule microarray, COS7 lysate, primary screen (AID 1124); conditions: probe aLAP1, fluorescence, higher = more signal;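 also: lysate comes from COS7 cells expressing LAP1 and is applied at 0.3 µg/mL; score merges spot fluorescence near 667 nm with signal-to-noise over triplicate slides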
[8] = system: Sam68 (KHDRBS1); assay: compounds binding KHDRBS1 protein – biochemical, small-molecule microarray, 635 nm fluorescence, primary screen (AID 1125); conditions: higher = more signal;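 also: score merges 667 nm channel intensity with signal to noise over triplicate slides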
[9] = system: Chordin-like protein 2 (CHRDL2); assay: compounds binding chordin-like 2 – biochemical, small-molecule microarray, 635 nm fluorescence, primary screen (AID 1126); conditions: fluorescence 635 nm, higher = more signal;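 also: printed compound slides probed with Chrdl2 protein at 4 µg/mL for 1 h at 4 C; score merges 667 nm emission intensity with signal to noise over three replicate slides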
[10] = biological target: Concanavalin-A (Canavalia ensiformis) (UniProt P02866); assay: compounds binding concanavalin A lectin – biochemical, small-molecule microarray, Alexa647 label, 635 nm, artefact control for SMM control protein annotation, primary screen (AID 1127); conditions: ConA-A647 binding fluorescence, higher = more signal;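 also: z combines 667 nm emission intensity with signal-to-noise across three replicate slides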
Sequence of Concanavalin-A (Canavalia ensiformis) (P02866 whole entry, looked up): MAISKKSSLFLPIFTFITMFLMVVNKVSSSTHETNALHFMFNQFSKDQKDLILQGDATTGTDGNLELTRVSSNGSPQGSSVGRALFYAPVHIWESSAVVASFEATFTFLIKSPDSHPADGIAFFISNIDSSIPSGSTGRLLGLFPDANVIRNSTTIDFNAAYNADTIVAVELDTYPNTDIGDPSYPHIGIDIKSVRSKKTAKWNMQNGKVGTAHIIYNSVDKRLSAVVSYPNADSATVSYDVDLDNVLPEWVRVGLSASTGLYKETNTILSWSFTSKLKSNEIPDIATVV

[11] = compounds binding Alexa647 anti-His antibody – biochemical, small-molecule microarray, 635 nm fluorescence, artefact control for SMM control protein annotation, primary screen (AID 1128); conditions: higher = more signal;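 also: score merges feature fluorescence with signal-to-noise for each printed compound spot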
[12] = system: Human papillomavirus type 1a E7 protein (residues 1-88); assay: HPV1a E7 small-molecule binders, primary screen, biochemical, small-molecule microarray, residues 1-88, 635 nm (AID 1129); conditions: small-molecule microarray binding, fluorescence 635 nm; higher = more signal
[13] = biological target: Focal adhesion kinase 1 (Homo sapiens) (UniProt Q05397); assay: PTK2 protein binding on printed compound slides – biochemical, small-molecule microarray, 635/667 nm fluorescence, BSA, DTT, primary screen (AID 1130); conditions: 635 nm fluorescence, higher = more signal;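 also: composite of spot emission at 667 nm and signal to noise over triplicate slides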
Sequence of Focal adhesion kinase 1 (Homo sapiens) (Q05397 whole entry, looked up): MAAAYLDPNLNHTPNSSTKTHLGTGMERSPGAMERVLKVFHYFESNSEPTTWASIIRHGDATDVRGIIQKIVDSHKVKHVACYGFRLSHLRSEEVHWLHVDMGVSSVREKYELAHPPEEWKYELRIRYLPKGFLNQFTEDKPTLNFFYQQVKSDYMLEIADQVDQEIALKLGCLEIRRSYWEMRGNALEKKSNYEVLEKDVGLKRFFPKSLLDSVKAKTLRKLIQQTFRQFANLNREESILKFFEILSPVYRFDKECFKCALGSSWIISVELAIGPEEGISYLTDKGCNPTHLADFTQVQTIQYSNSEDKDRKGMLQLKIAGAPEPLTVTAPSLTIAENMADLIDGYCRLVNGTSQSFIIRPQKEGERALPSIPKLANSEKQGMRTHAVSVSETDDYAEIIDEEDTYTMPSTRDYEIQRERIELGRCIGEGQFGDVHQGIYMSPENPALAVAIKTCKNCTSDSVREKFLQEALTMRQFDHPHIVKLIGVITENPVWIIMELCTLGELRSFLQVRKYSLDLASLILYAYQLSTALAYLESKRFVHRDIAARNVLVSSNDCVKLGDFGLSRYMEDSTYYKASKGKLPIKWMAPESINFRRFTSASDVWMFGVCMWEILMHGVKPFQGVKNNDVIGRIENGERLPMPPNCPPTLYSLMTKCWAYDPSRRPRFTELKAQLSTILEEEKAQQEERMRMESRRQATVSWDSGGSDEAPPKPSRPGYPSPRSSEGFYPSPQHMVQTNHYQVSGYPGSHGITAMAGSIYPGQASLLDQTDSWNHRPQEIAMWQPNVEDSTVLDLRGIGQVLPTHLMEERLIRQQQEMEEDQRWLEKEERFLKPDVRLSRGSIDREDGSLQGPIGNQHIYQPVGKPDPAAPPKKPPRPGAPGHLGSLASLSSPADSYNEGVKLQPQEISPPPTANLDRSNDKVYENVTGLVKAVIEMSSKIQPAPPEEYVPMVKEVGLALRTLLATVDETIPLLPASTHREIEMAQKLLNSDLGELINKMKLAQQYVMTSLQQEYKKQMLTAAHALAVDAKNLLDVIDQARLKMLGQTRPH

[14] = system: Fibrinogen (Alexa647-labelled); assay: Alexa647-fibrinogen binding to printed small molecules – biochemical, small-molecule microarray, 635/667 nm fluorescence, artefact control for SMM control-protein annotation, profiling panel (AID 1131); conditions: fibrinogen-A647 binding fluorescence, higher = more signal;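 also: z-score merges 667 nm fluorescence with per-spot signal-to-noise over triplicate slides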
[15] = biological target: Follistatin (Homo sapiens) (UniProt P19883); assay: FST protein binding to printed compounds – biochemical, small-molecule microarray, 635/667 nm fluorescence, primary screen (AID 1132); conditions: 635 nm fluorescence, higher = more signal
Sequence of Follistatin (Homo sapiens) (P19883 whole entry, looked up): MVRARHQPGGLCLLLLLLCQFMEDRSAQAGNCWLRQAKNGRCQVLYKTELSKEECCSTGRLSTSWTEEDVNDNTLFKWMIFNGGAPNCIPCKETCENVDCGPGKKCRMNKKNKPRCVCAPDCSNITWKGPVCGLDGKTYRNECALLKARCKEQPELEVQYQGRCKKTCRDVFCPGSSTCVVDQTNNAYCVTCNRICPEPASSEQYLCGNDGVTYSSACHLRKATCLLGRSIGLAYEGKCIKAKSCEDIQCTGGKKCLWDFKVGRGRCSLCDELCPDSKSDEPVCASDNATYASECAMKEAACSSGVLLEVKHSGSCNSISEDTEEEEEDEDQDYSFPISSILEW

[16] = biological target: Fibroblast growth factor 2 (Homo sapiens) (UniProt P09038); assay: basic fibroblast growth factor binding to printed compounds – biochemical, small-molecule microarray, 635/667 nm fluorescence, primary screen (AID 1133); conditions: FGF2, fluorescence 635/667, higher = more signal
Sequence of Fibroblast growth factor 2 (Homo sapiens) (P09038 whole entry, looked up): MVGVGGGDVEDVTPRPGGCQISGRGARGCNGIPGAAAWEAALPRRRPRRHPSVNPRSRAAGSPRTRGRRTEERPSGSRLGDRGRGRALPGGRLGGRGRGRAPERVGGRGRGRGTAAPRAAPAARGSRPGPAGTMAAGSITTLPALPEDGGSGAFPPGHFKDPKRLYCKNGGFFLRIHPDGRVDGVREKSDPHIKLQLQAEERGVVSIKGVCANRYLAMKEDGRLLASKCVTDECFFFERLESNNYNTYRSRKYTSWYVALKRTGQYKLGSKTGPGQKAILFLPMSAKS

[17] = JC-1 mitochondrial potential readout, lung cancer cells – cell-based, A549, JC-1 fluorescence, basal, 24 h, 100 nL, profiling panel (AID 1138); conditions: higher = more signal;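 also: A549 lung adenocarcinoma cells under basal conditions with no added stimulus; test concentration not given here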
[18] = system: Lefty1; assay: Lefty1 protein binding to printed compounds – biochemical, small-molecule microarray, 635/667 nm fluorescence, primary screen (AID 1139); conditions: fluorescence 635/667, higher = more signal
[19] = system: wheat germ agglutinin (Triticum aestivum), Alexa647-labelled; assay: Alexa647-WGA lectin binding to printed small molecules – biochemical, small-molecule microarray, 635/667 nm fluorescence, artefact control for SMM control-protein annotation, profiling panel (AID 1140); conditions: WGA-A647 binding, 635 nm fluorescence, higher = more signal;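 also: score merges 667 nm feature emission with signal to noise over triplicate slides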
[20] = biological target: Luciferin 4-monooxygenase (Photinus pyralis) (UniProt P08659); assay: inhibition of purified Photinus pyralis luciferase – biochemical, luminescence, purified enzyme, 2006 set, primary screen (AID 1141); conditions: purified firefly luciferase, SteadyGlo luminescence, 30 min; higher = more signal, called active from +8 up or from −8 down;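 also: cell-free assay with purified firefly luciferase at 100 ng per well in PBS; test concentration not given here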
Sequence of Luciferin 4-monooxygenase (Photinus pyralis) (P08659 whole entry, looked up): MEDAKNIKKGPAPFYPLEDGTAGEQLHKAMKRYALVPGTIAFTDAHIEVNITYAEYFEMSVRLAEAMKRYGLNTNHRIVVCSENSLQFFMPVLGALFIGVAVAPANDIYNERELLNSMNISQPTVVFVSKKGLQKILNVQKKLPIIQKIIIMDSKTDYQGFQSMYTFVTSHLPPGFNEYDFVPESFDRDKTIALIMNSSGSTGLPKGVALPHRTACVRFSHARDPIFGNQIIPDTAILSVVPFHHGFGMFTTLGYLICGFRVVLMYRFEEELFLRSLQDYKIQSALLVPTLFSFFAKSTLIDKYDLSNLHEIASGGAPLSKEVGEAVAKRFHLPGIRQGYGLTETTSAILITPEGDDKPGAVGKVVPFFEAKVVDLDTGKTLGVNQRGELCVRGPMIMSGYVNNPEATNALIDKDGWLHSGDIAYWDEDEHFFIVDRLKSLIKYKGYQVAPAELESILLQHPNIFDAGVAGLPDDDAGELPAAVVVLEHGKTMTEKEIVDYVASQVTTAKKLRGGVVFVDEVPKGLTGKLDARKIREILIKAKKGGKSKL

| Compound | composite z-score [1] | composite Z-score [2] | composite z-score [3] | composite z-score [4] | composite z-score [5] | composite z-score [6] | composite z-score [7] | composite z-score [8] | composite z-score [9] | composite z-score [10] | composite z-score [11] | composite z-score [12] | composite z-score [13] | composite z-score [14] | composite z-score [15] | composite z-score [16] | z-score [17] | composite z-score [18] | composite z-score [19] | z-score [20] |
| --- | --- | --- | --- | --- | --- | --- | --- | --- | --- | --- | --- | --- | --- | --- | --- | --- | --- | --- | --- | --- |
| CCCC[C@H]1OB(O)C[C@H]2C1=C(C)Cn1c(=O)n(-c3ccccc3)c(=O)n12 | 0.242 | -0.426 (inactive) | -0.236 | -0.177 | -0.159 | 0.549 | 0.144 | 0.401 | 0.77 | 0.0577 | 0.247 | 0.299 | -0.144 | -0.0265 | 0.415 | 0.321 | -0.281 | 0.493 | 0.0939 | 0.169 (inactive) |
| CCCC[C@@H]1C[C@H]1[C@@H](NC(=O)c1ccccc1)c1ccccc1 | 0.0945 | 0.103 (inactive) | 0.667 | 0.253 | -0.0524 | 0.506 | -0.159 | 0.138 | -0.608 | -0.482 | 1.47 | -0.23 | 0.202 | 0.244 | 0.671 | 0.085 | -1.03 | -0.235 | 0.136 | 1.19 (inactive) |
| COc1ccc(C(=O)Nc2cccc(CN3C(=O)[C@@]4(O[C@@H](CCn5cc([C@H](O)c6ccccc6)nn5)[C@H]([Si](C)(C)c5ccc(OC)cc5)[C@H]4C)c4ccccc43)c2)cc1 | -0.455 | 0.257 (inactive) | 0.123 | -0.053 | 0.113 | 1.16 | 0.0494 | 0.459 | 0.078 | 0.791 | 0.669 | 0.138 | 0.638 | 0.528 | 1.19 | 0.612 | -0.175 | 1.01 | 0.443 | 0.39 (inactive) |
| COCCCNC(=O)[C@@]1(C)c2ccccc2C(=O)N(Cc2ccccc2)[C@H]1c1ccc(CO)cc1 | 0.172 | 0.45 (inactive) | -0.274 | -0.189 | 0.397 | 2.62 | 0.848 | 0.203 | -1.5 | 0.17 | 0.909 | 0.0047 | 0.101 | -0.678 | 0.0033 | -0.992 | -0.939 | -0.635 | -0.505 | -0.0137 (inactive) |
| NC(=O)[C@]1(Cc2ccccc2)N=C(c2ccc(OCCCO)cc2)O[C@@H]1c1ccccc1 | 0.532 | 0.702 (inactive) | 0.106 | 0.0959 | 0.865 | 2.53 | 0.583 | 0.827 | -0.0464 | 0.587 | 1.15 | 1.12 | 0.246 | 0.977 | 0.368 | -0.555 | -1.04 | -0.524 | 1.05 | -0.354 (inactive) |
| CO[C@H]1O[C@H](CO)[C@@H](OC(=O)Nc2cccc(F)c2)[C@H](OC(=O)Nc2ccccc2-c2ccccc2)[C@@H]1OC(=O)Nc1ccccc1-c1ccccc1 | 0.914 | -0.116 (inactive) | 0.0479 | -0.0041 | 0.385 | 2.56 | 1 | 1.3 | -0.262 | 1.23 | 1.61 | 1.25 | 0.797 | 1 | 1.09 | 0.205 | -1.16 | 0.102 | 1.11 | 0.923 (inactive) |
